RGS4 inhibitor = Inhibitors of Regulator of G Protein Signaling (RGS) 4: qHTS | Transcreener GDP fluorescence polarization, RGS4-accelerated GTP hydrolysis | Potency, µM (highest dose often 114 µM), without a hit: at the highest dose activity change, negative = inhibition, usual class: inhibitors | 390,000 tested, 0.039% active; active = well fitted inhibition curve with a large enough effect; inconclusive = small, poorly fitted or top-dose-only effect; inactive = no such curve, though single readings can be large or run the other way; note: potency is the fitted concentration of half-maximal effect; % is set by controls: 0 for no effect and ±100 for the full control effect; nearly all actives have a fitted effect of over 75% in size
Target sequence (P49798 whole entry, looked up): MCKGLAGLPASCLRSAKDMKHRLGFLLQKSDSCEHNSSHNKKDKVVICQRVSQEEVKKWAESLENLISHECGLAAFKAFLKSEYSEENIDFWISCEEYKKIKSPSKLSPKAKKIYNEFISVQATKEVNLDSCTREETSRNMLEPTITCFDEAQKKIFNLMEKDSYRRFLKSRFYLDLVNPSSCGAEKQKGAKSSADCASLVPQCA
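MLSMR compounds (23 nl, pin-transferred) preincubated 10 min at room temperature with a 500nM (2x) first reagent, then RGS4 at 900nM (2x) plus Transcreener GDP mix added; fluorescence polarization (620/688 nm) read before and after 90 min at 30 °C.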
DRD3 antagonist = qHTS of D3 Dopamine Receptor Antagonist: qHTS | D(3) dopamine receptor (Homo sapiens), P35462 | D3R cells, DiscoveRx beta-arrestin luminescence, antagonist mode; stronger effect = lower value | max response, negative = inhibition, % | 360,000 tested, 2.5% active; in the data active = max response below about -50%; inconclusive = no clear call, values can overlap the other calls; note: % is set by controls: 0 for no effect and ±100 for the full control effect
Target sequence (P35462 whole entry, looked up): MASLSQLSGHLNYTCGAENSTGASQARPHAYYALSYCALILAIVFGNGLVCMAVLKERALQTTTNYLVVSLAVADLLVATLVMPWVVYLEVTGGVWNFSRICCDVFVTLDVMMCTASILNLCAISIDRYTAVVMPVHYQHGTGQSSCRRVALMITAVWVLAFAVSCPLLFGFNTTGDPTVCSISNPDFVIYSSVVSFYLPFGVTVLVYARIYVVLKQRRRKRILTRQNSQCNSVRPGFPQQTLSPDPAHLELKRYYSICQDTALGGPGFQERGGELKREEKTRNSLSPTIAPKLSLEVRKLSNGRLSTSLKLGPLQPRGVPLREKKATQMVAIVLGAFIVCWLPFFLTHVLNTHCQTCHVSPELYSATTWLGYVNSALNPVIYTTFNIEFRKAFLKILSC
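Cells plated overnight at 1500 cells/well, then exposed to library compounds with dopamine controls for 90 minutes at 37 degrees C. DiscoveRx reagent added for 30–60 minutes at room temperature; luminescence read, quantitative HTS format.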
uPA generation = qHTS for Inhibitors of Cell Surface uPA Generation; cell surface uPA generation assay, qHTS; Potency, µM (series often up to 38.3 µM), for inactives: at the highest dose activity change, negative = inhibition, hits mostly inhibitors; 330,000 tested, 0.31% active; active = well fitted inhibition curve with a large enough effect; inconclusive = small, poorly fitted or top-dose-only effect; inactive = no such curve, though single readings can be large or run the other way; tested in mouse RAW 264.7 cells; note: potency is the fitted concentration of half-maximal effect; % is set by controls: 0 for no effect and ±100 for the full control effect; nearly all actives have a fitted effect of over 55% in size
DRD3 agonist = qHTS of D3 Dopamine Receptor Agonist: qHTS; 410,000 tested, 0.58% active; D(3) dopamine receptor (Homo sapiens), P35462; AID 652048, 2013; max activation, %; D3R DiscoveRx beta-arrestin cells, luminescence, 90 min; in the data active = max activation above about 30%; note: 0% is about no effect
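Agonist mode: compounds and dopamine controls were applied to plated cells for 90 min at 37 degrees C after an overnight attachment at 1500 cells/well. Luminescent read-out followed 30 - 60 minutes at room temperature with DiscoveRx detection reagent.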
Starred values were filed as active, the others as inactive; i = inactive; u = inconclusive; x = no result shown; ! = not confirmed by another sample; [ ] = remark or other dose. This is a sample that favours compounds with a hit; in the whole collection about 3.1% have one here.

SMILES	RGS4 inhibitor	DRD3 antagonist	uPA generation	DRD3 agonist
NC(=O)c1ccc(OCC(O)CN2CC=C(c3ccc(F)cc3)CC2)cc1 (configuration not stated)	4%[56.9 µM]	x	x	x
CCCN(CCC)C1Cc2cc(OC)c(OC)cc2C1	20%[56.9 µM]	-103*	-2%	-90
C[C@H](CN1CCOCC1)C(C(=O)N1CCCC1)(c1ccccc1)c1ccccc1	x	x	x	-14
CN(N=O)c1cc(O)ccc1O	24µM*	x	x	x
CCCCCc1cc(O)c2c(c1)OC(C)(C)[C@@H]1CCC(C)=C[C@@H]21	x	x	x	8
Cc1c(O)cccc1C(=O)N[C@@H](CSc1ccccc1)[C@H](O)CN1C[C@H]2CCCC[C@H]2C[C@H]1C(=O)NC(C)(C)C	-10%	-9	u	-5
Cc1ccc(Nc2nnc(SCC(=O)NCC3CCCO3)s2)cc1C (configuration not stated)	11%	-1	u	-10
Oc1c(Cl)cc(Cl)cc1CN1CCN(Cc2ccccc2)CC1	2%	-51*	x	-39
CN1C[C@H](CO)C[C@@H]2c3cccc4[nH]cc(c34)C[C@H]21	-22%	-56*	0%	30*
CCOP(=O)(C1=C(O)C(=O)C(C(C)(C)C)=CC1=O)c1ccccc1 (configuration not stated)	u	-3	-2%	0
CCC(c1nnnn1-c1ccc2c(c1)OCCO2)N1CCC2(CC1)C(=O)NCN2c1ccccc1 (configuration not stated)	x	-51*	x	-7
COc1ccc2[nH]c3c(c2c1)CCN1C(=O)C(CC(=O)NCc2cccc(C(F)(F)F)c2)C[C@H](C(=O)N2CCCCC2)[C@@]31C (some centres not stated)	2%	0	u	1
CCOC(C(=O)OCC(O)CN(CC)CC)(c1ccccc1)c1ccccc1 (configuration not stated)	12%[11.4 µM]	-60*	0%	-5
CCOC(=O)C1=C(N)OC2=C(C(=O)CCC2)C12C(=O)N(C)c1ccccc12 (configuration not stated)	14%	7	2%	5
O=C(NCCN1CCC(n2c(=O)[nH]c3ccccc32)CC1)c1ccc2ccccc2c1	x	-55*	x	-10
COC(=O)C1=C(c2cccc(OCc3ccccc3)c2)C[C@@H]2CC[C@H]1N2C(=O)NCc1ccccc1	20%	-27	u	-4
CC1OC(O[C@H]2C[C@@H](O)[C@]3(CO)[C@@H]4C(CC[C@]3(O)C2)[C@@]2(O)CC[C@H](C3=CC(=O)OC3)[C@@]2(C)C[C@H]4O)C(O)C(O)C1O (some centres not stated)	i	x	x	x
C[C@]12CC[C@H]3[C@@H](CC[C@@]45O[C@@H]4C(O)=C(C#N)C[C@]35C)[C@@H]1CC[C@@H]2O	x	x	x	-1
CCN(CC)c1ccc(CN(C)CCc2ccc(OC)c(OC)c2)cc1	-33%	u	x	-23
Cc1ccccc1CN1CCCN(Cc2ccc(Cl)cc2)S1(=O)=O	8%	u	3%	-1
CC(C)(O)[C@@H]1C2OC(=O)[C@@H]1[C@]1(O)C[C@H]3O[C@]34C(=O)O[C@H]2[C@]14C	300%[56.9 µM]	x	x	x
C=C1C(=O)O[C@@H]2C[C@@H](C)[C@@H]3C4OC4C(=O)[C@@]3(C)[C@@H](O)[C@H]12 (some centres not stated)	5%	-91*	96%	-22
COc1ccccc1N1CCNCC1	-4%[56.9 µM]	-17	14%	-11
Cc1nnc2n1-c1sc(CCc3ccc(CC(C)C)cc3)cc1C(c1ccccc1Cl)=NC2C (configuration not stated)	x	x	x	-4
CCOC(=O)C1(CCOc2ccccc2)CCN(Cc2ccccc2OC)CC1	32%	u	4%	-20
SMILES	RGS4 inhibitor	DRD3 antagonist	uPA generation	DRD3 agonist
Cc1ccccc1-n1c(C)nc2ccccc2c1=O	-1%	11	2%	68*!
CSc1ccc(CN2CCN(C(=O)Cc3ccccc3)CC2)cc1	1%	0	2%	-6
Cn1cnc(CCN)c1	-5%[56.9 µM]	-77*	-2%	-8
CCOC(=O)C1(c2ccccc2)CCN(CCC(=O)Nc2cccc(Br)c2)CC1	10%	-87*	-6%	-27
CCOC(=O)[C@]12Cc3cc(Cl)ccc3[C@H]1N(C1CCCCC1)C(=O)c1cc(OC)ccc12	x	-123*	x	-13
CN1C(=O)/C(=C\c2ccc(N3CCCCC3)o2)C(=O)NC1=S	-25%	u	-5%	-5
CN(C)c1cccc(CN2CCN(c3ccccc3)CC2)c1	x	-85*	x	-12
O=C(N/N=C/c1c(O)n(CCC2=CCCCC2)c(=O)[nH]c1=O)c1ccccc1	-15%	-68*	0%	-5
Nc1nc(N)c2nc(CNc3ccc(C(=O)N[C@@H](CCC(=O)O)C(=O)O)cc3)cnc2n1	x	x	x	6
CCOC(=O)C1(c2ccccc2)CCN(CCC(C#N)(c2ccccc2)c2ccccc2)CC1	15%	-72*	u	-77
CCOC(=O)c1cccc(C2=C(CNC(=O)c3nccs3)[C@H]3CC[C@@H](C2)N3Cc2ccccc2)c1	x	-57*	x	-17
C[C@@H]1O[C@@H](O[C@@H]2C=C3CC[C@@H]4[C@H](CC[C@]5(C)[C@@H](c6ccc(=O)oc6)CC[C@]45O)[C@@]3(C)CC2)[C@H](O)[C@H](O)[C@H]1O	x	x	x	3
OCCNc1c2c(nc3ccccc13)CCCC2	-18%	-26	2%	-1
CN1CCN(Cc2ccc(Br)s2)CC1	4%	-77*	-2%	-29
CC12CC1(C)C(=O)N(c1cc(Cl)cc(Cl)c1)C2=O (configuration not stated)	17%	-56*	u	1
COc1cc(CN2CCN(c3cc(C)ccc3C)CC2)ccc1O	-16%	u	u	-13
COc1ccccc1N1CCN(Cc2ccc(Br)s2)CC1	0%	-69*	-6%	-6
C#CCOCCOCCOCCNc1nc(N2CCN(C(=O)CCCCCCCCCCNC(=O)Cn3cc(C[C@@H](C)O)nn3)CC2)nc(N2CCN(C(=O)CCCCCCCCCCNC(=O)[C@H](CCCCN)n3cc(C[C@@H](C)CC)nn3)CC2)n1	u	u	u	-18
CN1CCN(/N=C/c2c(O)n(C)c(=O)n(C)c2=O)CC1	-8%	13	7%	5
O=C(CN1C(=O)CN=C(c2ccccc2)c2ccccc21)NCc1ccco1	15%	-61*	5%	-7
CCCCCCCSc1cc(OC)c(CCN(C)C)cc1OC	-36%	-66*	19%	-16
O=C1NCN(c2ccccc2)C12CCN(CC1COc3ccccc3O1)CC2 (configuration not stated)	12%[56.9 µM]	x	x	-24
NC(=O)C1(N2CCCCC2)CCN(Cc2ccccc2)CC1	-2%	-68*	-2%	-29
O=C1NC(=O)C2(Cc3ccccc3N3CCCC32)C(=O)N1c1ccccc1 (configuration not stated)	-1%	-7	2%	-3
O=P(c1ccccc1)(c1ccccc1)N(c1ccccc1)c1ccccc1	u	-54*	1%	-9
